# Screening data: PubChem BioAssay, National Center for Advancing Translational Sciences (NCATS)
# Shown are actives, neighbours in structure and some others; about 21% of the full set was active somewhere.
# Pf growth 96h: P. falciparum growth inhibition at 96 hours | P. falciparum luciferase reporter growth, 96 h | AID 504834 | Potency, µM (highest dose often 28.7 µM), inactives show top-dose activity change, negative = inhibition, most hits filed as inhibitors | 6.9% of 320,000 active; also: potency is read from the fitted curve at half-maximal effect; % is scaled to controls: 0 for no effect and ±100 for the full control effect
#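 96 h incubation, 37 C, 5% CO2, of luciferase-reporter P. falciparum-infected RBCs (2% hematocrit, 0.05% parasitemia final) with test compounds; endpoint luminescence.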
# Sm TGR block: inhibitors of Schistosoma mansoni thioredoxin glutathione reductase. purified TGR, DTNB reduction, TNB absorbance 405 nm. Q962Y6. Potency, µM (doses to about 114 µM), without a hit: top-dose activity change, negative = inhibition, actives largely listed as inhibitors. 3% of 360,000 active; also: potency is read from the fitted curve at half-maximal effect; % is scaled to controls: 0 for no effect and ±100 for the full control effect; nearly all actives have a fitted effect of over 60% in size
#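 TGR 20 nM + NADPH 100 uM (dispensed conc.), cpd preinc 15 min RT; start with NADPH (500 uM addition) then DTNB (15 mM addition). Kinetic TNB absorbance, 405 nm filter. Four-parameter Hill fit across titration.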
# Shiga inhibitor: blocks Shiga toxin action in Vero cells | Vero cells, Shiga toxin protein synthesis inhibition reporter | inhibition, % at 38.7 µM | 9.2% of 290,000 active; in the data active = inhibition mostly above about 28%, no sharp cut-off; inactive = mostly below about 43%; also: 0% is about no effect
# CHX counter: counter-screen for Shiga toxin inhibitors: cycloheximide protein synthesis inhibition | cell reporter, cycloheximide protein synthesis inhibition counterscreen | max response, % | AID 2314 | 12% of 300,000 active; in the data active = max response mostly above about 13%, no sharp cut-off; inactive = mostly below about 14%; also: read at 38.3 µM for the half of the compounds with a filed dose; 0% is about no effect
# Pf growth 48h: inhibits P. falciparum growth in the first generation, 48 h; P. falciparum luciferase growth in erythrocytes, 48 h; Potency, µM (titrated, usually from 28.7 µM), without a hit: top-dose activity change, negative = inhibition, actives largely listed as inhibitors; 5.9% of 310,000 active; also: potency is read from the fitted curve at half-maximal effect; % is scaled to controls: 0 for no effect and ±100 for the full control effect
#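 Erythrocytes infected with P. falciparum carrying an integrated firefly luciferase reporter (2% hematocrit, 0.1% parasitemia final) were exposed to compounds in RPMI 1640 with 0.5% Albumax at 37 C, 5% CO2. Growth inhibition was scored as reduced luminescence.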
# NS1 function inh: blocks influenza NS1 protein function; Potency, µM (series often up to 46.1 µM), for inactives: at the highest dose activity, positive = more growth; 0.4% of 270,000 active; calls by dose curve; also: potency is read from the fitted curve at half-maximal effect; actives are rising curves; nearly all actives have a fitted effect of over 50% in size
#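 OD600 was taken as the measure of yeast growth restored by compound in an NS1-expressing S. cerevisiae strain. Cells had been washed out of glucose medium and diluted 1:100 into galactose -URA medium, pH 6.0.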
# * marks the source's active call; other numbers are inactive results; i = inactive; u = inconclusive; x = no result given; [ ] = remark or other dose. Unless noted, calls follow the shape of the dose curve; as a rule, active = well fitted curve in the direction sought with a large enough effect; inconclusive = small, poorly fitted or top-dose-only effect, or another doubt; inactive = no such curve, though single readings can be large; an effect the other way counts as inactive or inconclusive.
SMILES,Pf growth 96h,Sm TGR block,Shiga inhibitor,CHX counter,Pf growth 48h,NS1 function inh
O=C1C(Cl)=C(NCC2CCCO2)C(=O)N1c1ccccc1 (configuration not stated),x,50.1µM*,-16.6,-1.7,31.3%,-4.6%
COC(=O)C1=NN(C(=O)c2ccc(Br)cc2)C(O)(C(C)(C)C)C1 (configuration not stated),15.6%[5.75 µM],1.1%,4.8,6.9,5.5%[5.75 µM],x
C=C(C)Cn1c(SCC(=O)c2ccccc2)nc2sc3c(c2c1=O)CCCC3,x,6.3%,x,x,x,x
C=CCNC(=O)/C(C#N)=C/c1c(N(Cc2ccccc2)Cc2ccccc2)nc2ccccn2c1=O,9.28µM*,-7.5%,12.7,5.0,5.22µM*,u
COc1cc(C(=O)Nc2ccc(S(=O)(=O)Nc3cc(C)nc(C)n3)cc2)cc(OC)c1OC,-3.7%,-0.4%,12.4,7.4,-1.8%,x
O=C(O)c1ccc(N2CCCCC2)cc1,u,2.7%,-5.1,-1.8,3.3%,5.3%
COc1cccc2[nH]c3c(N4CCCCC4)ncnc3c12,23.4%,-0.4%,67.3,45.5*,u,-11.6%
COc1ccc2c(c1)O/C(=C\c1ccccc1C)C2=O,22.6%,12.7%,65.7*,31.2*,40.5%,-4.3%
O=C(CCCC(=O)c1ccc(F)cc1)c1ccc(F)cc1,168.6%,-1.1%,107.1*,55.0*,x,-6.1%
CCSc1nnc(-c2cccc(S(=O)(=O)N(C)C)c2)n1-c1cc(OC)ccc1OC,u,3.2%,-4.4,-2.5,u,-1.6%
COc1ccc(N2CCN(C(=O)CCS(=O)(=O)c3ccc4c(c3)CCN4C(=O)C3CC3)CC2)cc1,u,0.0%,5.7,6.9,-20.4%,-9.7%
COc1ccc(CCCc2nnc(SCC(=O)Nc3cccc(F)c3C)o2)cc1,x,6.2%,x,x,x,x
CCOC(=O)c1ccc(NC(=O)Cn2nnc(-c3ccc(C(F)(F)F)cc3)n2)cc1,x,-17.0%,x,x,x,x
COc1ccc(/C=C(\C#N)C(=O)OCC(=O)NCc2ccc(Cl)cc2)cc1,u,-20.9%,-2.8,-3.5,u,4.8%
O=C(COC(=O)c1cccc(Br)c1)NCCc1ccccc1,13.2%,9.4%,10.3,-4.1,1.6%,-5.9%
Cc1ccc(NC(=O)c2cc(N3C(=O)C=CC3=O)ccc2N2CCOCC2)cc1,4.2%,0.708µM*,15.2,8.1,-2.4%,-42.7%
O=C(Nc1ccc(Cl)c(Cl)c1)Nc1nc(-c2ccccc2)cs1,2.33µM*,-0.5%,-1.1,-2.8,u,-2.1%
CN(C)c1ccc(CNC(=O)CN2C(=O)c3cccnc3Oc3ccc(Cl)cc32)cc1,x,-0.3%,x,x,x,x
O=C(NC(Cc1ccccc1)C(=O)N1CCN(c2ccccc2O)CC1)c1ccccc1 (configuration not stated),6.57µM*,-1.1%,x,x,8.28µM*,x
COc1ccc(-c2nc(C#N)c(NCC3CCCO3)o2)cc1OC (configuration not stated),18.2%,-0.6%,10.5,22.7*,1.0%,-14.6%
O=C(O)c1cc(N/N=C/C=C/c2ccccc2)ccc1Cl,i,34.4%,171.9*,39.7*,i,14.8%
COc1cccc(N/C(SCc2ccccc2C)=C(/C#N)C(=O)NCc2cccs2)c1,2.08µM*,-11.7%,10.0,0.8,u,-2.4%
Cc1ccc(Cc2nc3ccccc3nc2SCC(=O)NCCc2ccccc2)cc1,x,6.3%,x,x,x,x
O=C(Nc1cc(S(=O)(=O)N2CCOCC2)ccc1N1CCOCC1)c1cnccn1,0.0%,-10.2%,-9.2,-3.5,-16.0%,1.8%
Cc1ccc(C)c(CN2C(=O)c3ccccc3S(=O)c3ccc(C(=O)NCCC4=CCCCC4)cc32)c1 (configuration not stated),x,4.0%,x,x,x,x
